Source: PubChem (National Center for Advancing Translational Sciences (NCATS))
Rab9 prom act: activators of Rab9 promoter. Huh7 Rab9 promoter-luciferase reporter, luminescence, 24 h. Potency, µM (doses to about 9.22 µM), without a hit: top-dose activation, negative = inhibition, actives largely listed as activators. 320,000 tested, 2.8% active; further: % of control where 0% means no effect; nearly all actives have a fitted effect of over 60% in size
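Steps: seed 1500 Huh7 Rab9-luc cells per well, rest 2 h at 37 °C; add compound in DMSO; incubate 24 h; add luciferase reagent, 10 min ambient; read luminescence.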
p53 reactivation: mutant p53 re-activation in reporter cells | H1299 p53-A138V BP100-luciferase reporter, luminescence, 24 h | Potency, µM (titrated, usually from 92.2 µM), for the others: top-dose activity change, positive = activation, hits mostly activators | 320,000 tested, 0.063% active; further: % of control where 0% means no effect; nearly all actives have a fitted effect of over 45% in size
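H1299 (p53-null), stable ts p53-A138V + BP100-Luc; 1000 cells/well, Opti-MEM/10% FBS; cpd 4 pt, 1:5; 24 h, 37 deg C, 5% CO2; detection reagent 10 min RT; luminescence.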
NPC1 promoter act: activators of NPC1 promoter. Huh7 NPC1 promoter luciferase reporter, 24 h. Potency, µM (series often up to 9.22 µM), for the others: top-dose activation, usual class: activators. 320,000 tested, 2.4% active. AID 485313; further: % of control where 0% means no effect; nearly all actives have a fitted effect of over 60% in size
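Cells: Huh7 expressing luciferase under the NPC1 promoter, 1500/well. Seeded 2 h, compound added, incubated 24 h at 37 °C. Luciferase reagent, 10 min ambient, then luminescence.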
FLuc counter: firefly luciferase modulation, counter-screen for miR-21 project | 360,000 tested, 6.9% active | P08659 | purified FLuc, Km substrates, luminescence inhibition | Potency, µM (titrated, usually from 57.5 µM), for inactives: at the top dose activity change, negative = inhibition, usual class: inhibitors;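 further: plate controls were vehicle for no effect and reference inhibitor for full effect; nearly all actives have a fitted effect of over 55% in size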
Target sequence (P08659 whole entry, looked up): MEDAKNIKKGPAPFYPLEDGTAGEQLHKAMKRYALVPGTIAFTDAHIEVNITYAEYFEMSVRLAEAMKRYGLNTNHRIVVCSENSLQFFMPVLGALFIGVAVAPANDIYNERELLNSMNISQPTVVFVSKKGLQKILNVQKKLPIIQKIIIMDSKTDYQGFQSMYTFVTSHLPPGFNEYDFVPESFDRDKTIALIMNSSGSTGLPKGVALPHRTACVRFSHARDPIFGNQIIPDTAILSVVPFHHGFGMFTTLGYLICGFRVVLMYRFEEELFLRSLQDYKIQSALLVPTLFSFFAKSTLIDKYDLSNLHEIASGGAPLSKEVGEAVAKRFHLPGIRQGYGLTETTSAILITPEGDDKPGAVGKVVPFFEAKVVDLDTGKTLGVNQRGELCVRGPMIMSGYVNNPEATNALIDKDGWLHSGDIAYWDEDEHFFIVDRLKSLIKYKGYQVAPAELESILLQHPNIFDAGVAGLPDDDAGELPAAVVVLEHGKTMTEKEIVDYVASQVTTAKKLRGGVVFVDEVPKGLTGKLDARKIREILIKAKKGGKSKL
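Purified P. pyralis luciferase, 10 nM final, with Km-level 10 uM D-luciferin and 10 uM ATP in 50 mM Tris acetate pH 7.5, 10 mM Mg acetate, 0.01% Tween-20, 0.05% BSA; 6-point qHTS titration about 60 µM downward; luminescence read.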
ELG1 genotox: inducers of genotoxicity in HEK293T ELG1-luciferase cells; HEK293T ELG1-luciferase reporter, luminescence, 16 h; Potency, µM (top dose mostly 46 µM), without a hit: at the top dose activity change, positive = activation, hits mostly activators; 330,000 tested, 1.3% active; further: % of control where 0% means no effect; nearly all actives have a fitted effect of over 60% in size
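Reporter readout depends on ELG1 protein level, which increases with genetic stress. After 16 hr compound exposure at 37 °C, luciferase activity was quantified using ONE-Glo.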
SMN2 splice enh: enhancers of SMN2 splice variant expression; HEK293 SMN2-luciferase splicing reporter, luminescence, 30-36 h; Potency, µM (titrated, usually from 46.1 µM), inactives show at the highest dose activity change, positive = activation, usual class: activators; 210,000 tested, 2.8% active; AID 1458; further: % of control where 0% means no effect; nearly all actives have a fitted effect of over 55% in size
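qHTS luciferase splicing reporter: luminescence rises when SMN2 exon 7 is included in transfected HEK293 cells. Compound exposure lasted 30-36 h at 37C, with 4.5 mM final sodium butyrate as control, followed by a ONE-Glo read.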
An asterisk follows results filed as active; ? = inconclusive; · = not tested or not shown; [ ] = another dose, or the depositor's remark. A selection: hits, their analogues and other compounds. The true share with any hit is near 7.3%. The call rests on the fitted dose curve; in most records, active means well fitted curve in the direction sought with a large enough effect; inconclusive means small, poorly fitted or top-dose-only effect, or another doubt; inactive means no such curve, though single readings can be large; an effect the other way counts as inactive or inconclusive. Potency means the concentration at half of the fitted maximal effect.

SMILES	Rab9 prom act	p53 reactivation	NPC1 promoter act	FLuc counter	ELG1 genotox	SMN2 splice enh
Cc1ccc(NC(=O)c2ccc(Cl)nc2)cc1	?	3.4%	1.2%	?	27.6%	?
c1ccc2sc(-c3ccncc3)nc2c1	2.82µM*	14.4%	3.16µM*	15.1µM*	?	·
NC(CSCSCC(N)C(=O)O)C(=O)O (configuration not stated)	·	·	·	·	·	-0.6%
COc1ccc(-c2csc(NC(=O)c3cccc(N4C(=O)CCC4=O)c3)n2)cc1C	0.1%	-5.2%	1.4%	10.7µM*	-6.4%	·
COc1ccc2c(Sc3ccc(C)cc3)c(C(=O)NCCc3ccccc3)[nH]c2c1	·	·	·	-2.9%	·	·
O=C(c1cccs1)N1CCc2ccccc21	?	·	?	26.9µM*	?	14.1µM*
CC(=O)c1ccc(NC(=O)c2c(C)nn(-c3ccccc3)c2Cl)cc1	-2.6%	-1.4%	-0.3%	-2.8%	0.3%	·
O=C(COC(=O)c1ccc(Br)cc1)NCCC1=CCCCC1	-1.9%	1.0%	-3.1%	3.3%	2.7%	-2.8%
C/C(=N\OC(=O)NC1CCCCC1)c1sc(-c2ccccc2)nc1C	-6.6%	?	9.1%	?	-0.1%	-54.7%
O=C(Nc1ccc(NC(=O)c2ccccc2F)cn1)c1ccco1	0.562µM*	3.1%	0.316µM*	1.9µM*	?	·
Cc1ccc(-n2cc(C(=O)Oc3ccc(F)cc3)c3ccccc3c2=O)cc1	·	·	·	-5.2%	·	·
CC(C)c1nnc(NC(=O)c2cccs2)s1	2.51µM*	11.3%	2.82µM*	13.5µM*	4.11µM*	14.1µM*
Nc1cccc(-c2cc3ccccc3oc2=O)c1	-1.2%	4.0%	15.3%	19µM*	?	21.7%
COc1ccc(Nc2nc(N)nc(SCc3nnc(C)s3)n2)cc1	?	?	26.2%	23.9µM*	?	?
COCCNC(=O)c1ccc2c(c1)nc(C)n2-c1cccc(Cl)c1	1.4%	11.2%	-4.4%	-1.0%	4.2%	·
CCOc1ccccc1CNc1nc2ccccc2n1C	-3.4%	-4.9%	-0.1%	0.6%	-5.2%	·
O=C(Nc1ncccc1O)c1ccc(Oc2ccccc2)cc1	2.82µM*	?	1.78µM*	6.75µM*	9.2µM*	·
C=C(C)Cn1c(SCC(=O)Nc2cccc(C)c2)nc2sc3c(c2c1=O)CCCC3	·	·	·	0.4%	·	-18.5%
CCCCOc1ccc(C(=O)Nc2cc(-c3cn4cccnc4n3)ccc2OC)cc1	·	·	·	-9.2%	·	·
Cc1ccn2c(Nc3ccc4c(c3)OCCO4)c(-c3ccc(Cl)s3)nc2c1	·	·	·	6.01µM*	·	20.7%
CC(=O)Nc1cccc(/C(C)=N/Nc2nc3ccccc3s2)c1	?	6.1%	1.7%	10.7µM*	?	11.2µM*
COC(=O)c1ccc(C)cc1	·	10.2%	·	·	-0.9%	8.3%
Cc1ccc(-c2cc(C(=O)NC3CCCCC3)no2)cc1	3.55µM*	21.5%	2.51µM*	?	17.5%	·
CC(C)(C)C(=O)Nc1nnc(Cc2ccccc2)s1	0.9%	5.4%	-0.7%	0.7%	0.4%	-6.0%
COc1ccccc1C1N=C(c2ccccc2C)NO1 (configuration not stated)	?	?	21.5%	8.49µM*	10.3µM*	·
SMILES	Rab9 prom act	p53 reactivation	NPC1 promoter act	FLuc counter	ELG1 genotox	SMN2 splice enh
Cc1ccccc1C(=O)Nc1nc2c(s1)CC(C(C)(C)C)CC2 (configuration not stated)	·	·	·	6.01µM*	·	·
CC(=O)NCc1ccc(-c2csc(-c3cccs3)n2)cc1	2.24µM*	25.6%	2µM*	5.36µM*	?	·
COc1cccc(Nc2cc(C)nc3nc(-c4ccc(Cl)cc4)nn23)c1	·	·	·	-0.7%	·	11.6%
Cc1ccc(C(=O)NCC(c2ccco2)S(=O)(=O)c2ccc(Cl)cc2)cc1C (configuration not stated)	·	·	·	-13.7%	·	·
N/C(=N\OC(=O)c1ccccc1[N+](=O)[O-])c1cccnc1	22.1%	?	16.0%	?	?	24.2%
CNC(=O)c1ccc(Nc2nnc(C)c3ccccc23)cc1	-1.6%	-3.3%	0.3%	-2.3%	3.2%	-8.5%
CCN(C(=O)CCS(=O)(=O)c1cc2c(cc1Cl)NC(=O)CO2)c1ccccc1	3.0%	·	1.3%	0.2%	1.5%	·
Cc1ccccc1C1=NC(c2ccc(F)cc2F)ON1 (configuration not stated)	24.0%	?	1.0%	23.9µM*	11.2µM*	35.1%
Cc1nc2cc(NC(=O)C3COc4ccccc4O3)ccc2s1 (configuration not stated)	?	12.4%	?	12µM*	?	·
CCSc1ccc(C(=O)Nc2ccc(-c3nc4ccc(C)cc4s3)cc2)cc1	·	·	·	-0.1%	·	·
COc1ccc(CCNC(=O)c2c(C)oc3ncn(CC(C)C)c(=O)c23)c(OC)c1	·	·	·	-2.5%	·	·
Cc1occc1C(=O)N/N=C/c1ccc(N(C)C)cc1	0.112µM*	-3.2%	0.316µM*	1.2µM*	?	·
Cc1ccnc(N/N=C/c2ccco2)n1	26.0%	12.1%	?	16.9µM*	?	?
COCC(=O)Nc1ccc(OCc2ccccc2)cc1	?	?	?	?	?	12.6µM*
CN(C)c1ccc(NC(=O)C(=O)C2C(=O)Nc3ccccc32)cc1 (configuration not stated)	20.6%	4.1%	24.5%	10.7µM*	?	·
O=C(Nc1ccc2c(c1)OCO2)c1cc(C2CC2)on1	1.41µM*	9.3%	1.58µM*	4.26µM*	2.06µM*	11.2µM*
O=C1CCC(=O)N1CCCCCc1nc(-c2ccccc2)no1	?	?	17.8%	?	20.6µM*	-3.6%
Cc1cccc(CC(=O)Nc2ccc3nc(N4CCC(C)CC4)cc(C)c3c2)c1	·	·	·	3.3%	·	-26.2%
Cc1ccc(OCCCN2C(=O)C(=O)c3cccc(C)c32)cc1	7.2%	-3.3%	0.8%	23.9µM*	-1.2%	-22.3%
COc1ccc(C(=O)N(Cc2cc(OC)c(OC)c(OC)c2)C2CCS(=O)(=O)C2)cc1Cl (configuration not stated)	·	·	·	-0.5%	·	5.1%
CC(=O)Nc1ccccc1-c1nc2ccccc2n(CC(=O)Nc2cccc(C)c2C)c1=O	·	·	·	-2.0%	·	·
NCC1O[C@@H](O[C@H]2C(O)C(O[C@@H]3C(O[C@H]4OC(CO)C(O)C(O)C4N)C(N)CC(N)[C@H]3O)O[C@@H]2CO)C(N)C(O)C1O (some centres not stated)	·	·	·	·	·	-5.7%
Cc1ccc2c(c1)N(CC(=O)NCc1cccs1)C(=O)CO2	-2.8%	-3.5%	-0.5%	2.1%	4.4%	-6.6%
CCOc1ccc(NC(=S)N2CCCC2)cc1	0.8%	13.8%	-2.7%	-0.9%	25.9%	·
CC(=O)NC(Cc1ccc(F)cc1)C(=O)N1CCN(C(=O)NCc2ccccc2)CC1 (configuration not stated)	3.1%	2.0%	-2.5%	4.3%	0.7%	-25.6%
